Holding throughout (assay): NCI-60 one-dose screen, 48 h (100 = growth as untreated, 0 = no growth, -100 = all killed)
One experiment concerns SR leukemia. The following applies: 10 µM unless noted.
In the next experiment the test system is RPMI-8226 leukemia. The following applies: 10 µM unless noted.
A further experiment relates to OVCAR-8 ovarian. The following applies: 10 µM unless noted.
The subject of another experiment is OVCAR-5 ovarian. The following applies: 10 µM unless noted.
The test system of the next experiment is OVCAR-4 ovarian. The following applies: 10 µM.
The next experiment concerns SK-OV-3 ovarian. To be noted: 10 µM unless noted.
For the next experiment, the system named is IGROV1 ovarian. The following applies: 10 µM unless noted.
The test system of the next experiment is OVCAR-3 ovarian. The following applies: 10 µM unless noted.
The subject of another experiment is HS 578T breast. To be noted: 10 µM unless noted.
For another experiment, the system named is NCI/ADR-RES ovarian. The following applies: 10 µM unless noted.
The next experiment deals with T-47D breast. The following applies: 10 µM unless noted.
The next experiment concerns MDA-MB-435 melanoma. The following applies: 10 µM unless noted.
The test system of a further experiment is SW-620 colon. To be noted: 10 µM unless noted.
The test system of the next experiment is MCF7 breast. To be noted: 10 µM unless noted.
A further experiment has as its system HCT-116 colon. To be noted: 10 µM unless noted.
Another experiment has as its system HCC-2998 colon. The following applies: 10 µM unless noted.
Another experiment relates to KM12 colon. To be noted: 10 µM unless noted.
For the next experiment, the system named is BT-549 breast. The following applies: 10 µM unless noted.

Compounds without any hit were thinned out: in the full panel of roughly 83,000, 20% have a hit.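 Method: cells in 96-well plates; compound added at one concentration; 48 h incubation; percent growth measured; values under 10 scored active.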 A number with no mark means an inactive call. Calls of active or inactive are those of the source.

In the case of `CCc1ccc(-c2ccc(COc3ccc(CC4SC(=O)NC4=O)cc3)cc2)cc1` (stereo not drawn), the growth was 45.9% with SR leukemia; 57.5% in the experiment with RPMI-8226 leukemia; 77.2% in the experiment with OVCAR-8 ovarian; 91.2% with OVCAR-5 ovarian; 58.6% in the experiment on OVCAR-4 ovarian; 84.9% with SK-OV-3 ovarian. Moreover, the growth with IGROV1 ovarian is 63.8%; in the experiment on OVCAR-3 ovarian, 73.6%; in the experiment with HS 578T breast, 80.9%; with NCI/ADR-RES ovarian it was 65.1%; with T-47D breast it was 41%; with MDA-MB-435 melanoma, 57.9%. The growth in the experiment with SW-620 colon is 80.7%; in the experiment on MCF7 breast, 59.1%; in the experiment on HCT-116 colon it was 51%; with HCC-2998 colon, 89.6%; with KM12 colon, 64%.

`Cc1cc2c(C(C)C)c(O)c(O)c(C=NCc3ccoc3)c2c(O)c1-c1c(C)cc2c(C(C)C)c(O)c(O)c(C=NCc3ccco3)c2c1O`: the growth with SR leukemia is 13.9%; with RPMI-8226 leukemia it was 33.5%; with OVCAR-8 ovarian, 30.2%; in the experiment with OVCAR-5 ovarian, 68.9%; in the experiment with OVCAR-4 ovarian it was 31.2%; in the experiment on SK-OV-3 ovarian, 54.4%. The growth in the experiment on IGROV1 ovarian was 46.5%; in the experiment on OVCAR-3 ovarian, 25.9%; with HS 578T breast, 45%; in the experiment with NCI/ADR-RES ovarian, 44.4%; with T-47D breast, 33.5%; with MDA-MB-435 melanoma it was 67.1%. Besides, the growth in the experiment with SW-620 colon is 24.6%; in the experiment on MCF7 breast, 22.4%; in the experiment on HCT-116 colon, 20.7%; in the experiment on HCC-2998 colon it was 35.5%; in the experiment with KM12 colon, 19.4%.

`O=C(CSc1nc2ccc([N+](=O)[O-])cc2[nH]1)Nc1cccc(Cl)c1`: the growth is 12.7% with SR leukemia; -19.6% (active) in the experiment on RPMI-8226 leukemia; 18.7% in the experiment on OVCAR-8 ovarian; 61.4% in the experiment with OVCAR-5 ovarian; 2.46% (active) in the experiment with OVCAR-4 ovarian; 29.4% in the experiment on SK-OV-3 ovarian. For the same compound, the growth was 37.9% in the experiment on IGROV1 ovarian; 19% in the experiment with OVCAR-3 ovarian; 38.3% in the experiment with HS 578T breast; 25.4% in the experiment with NCI/ADR-RES ovarian; 17.2% in the experiment on BT-549 breast; 20.5% in the experiment with MDA-MB-435 melanoma. Moreover, the growth with SW-620 colon is 39.9%; with MCF7 breast, 15.3%; in the experiment with HCT-116 colon it was 14.7%; in the experiment with HCC-2998 colon, 34.4%; in the experiment with KM12 colon it was 23.9%.

In the case of `COc1cc2c(c(OC)c1)C1c3cc(OC)ccc3NC(=O)N1CC2` (stereo not drawn), the growth in the experiment on SR leukemia is 24%; with RPMI-8226 leukemia, 81.9%; in the experiment on OVCAR-8 ovarian, 95.1%; in the experiment on OVCAR-5 ovarian, 93.7%; in the experiment on OVCAR-4 ovarian, 96.2%; with SK-OV-3 ovarian it was 93.1%. In addition, the growth with IGROV1 ovarian was 80.2%; with OVCAR-3 ovarian, 81.9%; with HS 578T breast it was 90.2%; with T-47D breast it was 88.7%; in the experiment with MDA-MB-435 melanoma, 9.36% (active); in the experiment with SW-620 colon, 49.4%. The growth in the experiment with MCF7 breast is 58.3%; in the experiment on HCT-116 colon, 65.2%; in the experiment on HCC-2998 colon, 94%; in the experiment on KM12 colon, 49.4%.

With `CC1Cc2c(ncnc2-n2cnc3ccccc32)N(C)c2ccccc21` (stereo not drawn), the growth was 15.2% in the experiment with SR leukemia; 26.2% with RPMI-8226 leukemia; 44.1% with OVCAR-8 ovarian; 95.2% with OVCAR-5 ovarian; 65.2% in the experiment with OVCAR-4 ovarian; 17.2% with SK-OV-3 ovarian. The growth in the experiment with IGROV1 ovarian is 62.5%; with OVCAR-3 ovarian, 14.7%; with HS 578T breast it was 36.6%; in the experiment with T-47D breast, 33.3%; in the experiment with MDA-MB-435 melanoma, -23.7% (active); in the experiment with SW-620 colon it was 17.7%. The growth was 18.2% in the experiment on MCF7 breast, 21.3% with HCT-116 colon, 64.8% with HCC-2998 colon and 27.8% in the experiment on KM12 colon.

For `c1nc(N2CCOCC2)c2[nH]ccc2n1`, the growth was 92% in the experiment with SR leukemia; 94.1% in the experiment with RPMI-8226 leukemia; 106% in the experiment with OVCAR-8 ovarian; 116% in the experiment on OVCAR-5 ovarian; 106% with OVCAR-4 ovarian; 110% in the experiment with SK-OV-3 ovarian. The growth was 112% with IGROV1 ovarian; 118% in the experiment on OVCAR-3 ovarian; 96.7% in the experiment with HS 578T breast; 112% with T-47D breast; 101% in the experiment on BT-549 breast; 112% in the experiment with MDA-MB-435 melanoma. For the same compound, the growth with SW-620 colon is 111%; in the experiment on MCF7 breast it was 90.6%; in the experiment on HCT-116 colon it was 103%; in the experiment on HCC-2998 colon it was 110%.

As for `CN(C)CCOc1ccc(/C(=C(/CCCl)c2ccccc2)c2ccccc2)cc1`, the growth with SR leukemia is -17% (active); in the experiment with RPMI-8226 leukemia, -11.4% (active); in the experiment with OVCAR-8 ovarian, 26.7%; with OVCAR-5 ovarian, 47%; in the experiment on OVCAR-4 ovarian, 32.9%; in the experiment on SK-OV-3 ovarian, 33.6%. Also, the growth with IGROV1 ovarian was 30.5%; in the experiment on OVCAR-3 ovarian, 12.9%; in the experiment with NCI/ADR-RES ovarian, 14.1%; with T-47D breast, 25.6%; with BT-549 breast, 46.8%; in the experiment with MDA-MB-435 melanoma, -7.62% (active). The growth was 15.8% in the experiment with SW-620 colon; 3.24% (active) in the experiment with MCF7 breast; 6.56% (active) in the experiment on HCT-116 colon; -41.2% (active) with HCC-2998 colon; -47.4% (active) with KM12 colon.

Consider `O=C(CSc1nc2ccc([N+](=O)[O-])cc2[nH]1)Nc1ccc(F)c(Cl)c1`, for which the growth in the experiment on SR leukemia is 5.97% (active); in the experiment on RPMI-8226 leukemia it was -22.3% (active); in the experiment on OVCAR-8 ovarian it was 15.5%; in the experiment with OVCAR-5 ovarian, 50.9%; in the experiment with OVCAR-4 ovarian, 2.64% (active); with SK-OV-3 ovarian, 21.4%. In addition, the growth is 36.1% with IGROV1 ovarian; 16.5% in the experiment on OVCAR-3 ovarian; 20.3% in the experiment with HS 578T breast; 22.4% in the experiment on NCI/ADR-RES ovarian; -0.0932% (active) in the experiment on BT-549 breast; 15.5% in the experiment on MDA-MB-435 melanoma. For the same compound, the growth is 26.4% in the experiment on SW-620 colon; 9.25% (active) in the experiment on MCF7 breast; 7.89% (active) in the experiment on HCT-116 colon; 32.9% in the experiment with HCC-2998 colon; 19.9% in the experiment with KM12 colon.

For `O=C(NCCCCCCCNC(=O)OCc1ccc2c(Cl)cc(Cl)c(O)c2n1)OCc1ccc2c(Cl)cc(Cl)c(O)c2n1`, the growth was 6.26% (active) in the experiment on SR leukemia; -15.5% (active) with RPMI-8226 leukemia; -8.93% (active) with OVCAR-8 ovarian; -76.8% (active) with OVCAR-5 ovarian; -71.9% (active) in the experiment on OVCAR-4 ovarian; 35% in the experiment with SK-OV-3 ovarian. The growth in the experiment on IGROV1 ovarian was -86.2% (active); in the experiment with OVCAR-3 ovarian, -87.2% (active); in the experiment on HS 578T breast it was -9.29% (active); in the experiment on T-47D breast, -62.5% (active); in the experiment with MDA-MB-435 melanoma, -86.4% (active); with SW-620 colon, -67.3% (active). The growth with HCT-116 colon is -70% (active); with HCC-2998 colon, -75.8% (active); in the experiment with KM12 colon it was -82.4% (active).

For the origin of these results see PubChem BioAssay (NCI).
